From PubChem BioAssay AID2781 (National Center for Advancing Translational Sciences (NCATS), 2010)
The source made the active and inactive calls.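 The calls were made as follows: active = compound whose NMR saturation transfer difference test with menin is positive, showing direct binding to the protein; inactive = the rest.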

Target: Menin (Homo sapiens) (UniProt O00255)
Test: Confirmation of Inhibitors Targeting the Menin-MLL Interaction in MLL Related Leukemias: NMR spectroscopy to verify direct binding of compounds to menin
Settings: purified menin, NMR STD binding, 100 uM
From the text: qHTS Assay for Inhibitors Targeting the Menin-MLL Interaction in MLL Related Leukemias NIH Chemical Genomics Center [NCGC] NIH Molecular Libraries Probe Centers Network [MLPCN] MLPCN Grant: MH084875-01A1 Assay Submitter (PI): Jolanta Grembecka, Tomasz Cierpicki, University of Virginia Translocations of the MLL (Mixed Lineage Leukemia) gene are frequently found in human leukemias affecting both children and adults. Fusion of MLL to one of more than 60 genes results in generation of oncogenic proteins upregulating Hox genes, which are vital to blood cell development. Patients harboring fusion of the MLL gene suffer from aggressive leukemias and respond poorly to available therapies. All of the oncogenic fusion proteins have a preserved N-terminal fragment of MLL that has been identified to interact with menin. It has been recently discovered that association with menin is critical to the leukemogenic activity of the MLL fusion oncoproteins. Selective targeting of the menin-MLL interaction could provide an attractive therapeutic approach to develop novel drugs for MLL-related leukemias. Small molecules blocking the menin-MLL interaction should reverse the oncogenic potential of MLL fusion proteins. We have developed and optimized a fluorescence polarization-based assay for the identification of Menin-MLL inhibitors. The assay was run employing two different MLL-derived peptides. The present assay uses a 12 amino acid peptide labeled with fluorescein at its N-terminus. This peptide consists of the menin high affinity binding motif from MLL and is potently bound by menin. Another peptide with a mutated sequence, labeled with Texas Red, was used in parallel as a less stringent screen for inhibitors. The present assay was developed to confirm hits from this primary screen, examining saturation transfer differences in NMR spectra upon incubation of the menin protein with compound.
The Menin protein, the MLL-wild type (w.t.) derived peptide (N-terminal 12 amino acids), the MLL-derived peptide labeled with Texas Red and the MLL-w.t. peptide labeled with Fluorescein were kindly supplied by laboratory of Dr. Jolanta Grembecka, University of Virginia. All protein and peptide solutions were stored in single use aliquots at -80C. The Buffer components for all assays were purchased from Sigma-Aldrich (St. Louis, MO) and Invitrogen (Carlsbad, CA). Assay Reagents: 1. Menin protein 2. MLL w.t. 3. NMR buffer: 50mM phosphate, 50mM NaCl, 1mM DTT, pH = 7.5 NMR protocol: 1. Prepare 450 uL of menin (2.5 uM) in complex with 100uM compound in NMR buffer and run STD (Saturation Transfer Difference) on NMR Bruker 600 MHz 2. Prepare 450 uL of menin (2.5 uM) in complex with 100 uM compound and 25uM of MLL w.t. in NMR buffer and run STD (Saturation Transfer Difference) on NMR Bruker 600 MHz

Sequence of Menin (Homo sapiens) (O00255 whole entry, looked up): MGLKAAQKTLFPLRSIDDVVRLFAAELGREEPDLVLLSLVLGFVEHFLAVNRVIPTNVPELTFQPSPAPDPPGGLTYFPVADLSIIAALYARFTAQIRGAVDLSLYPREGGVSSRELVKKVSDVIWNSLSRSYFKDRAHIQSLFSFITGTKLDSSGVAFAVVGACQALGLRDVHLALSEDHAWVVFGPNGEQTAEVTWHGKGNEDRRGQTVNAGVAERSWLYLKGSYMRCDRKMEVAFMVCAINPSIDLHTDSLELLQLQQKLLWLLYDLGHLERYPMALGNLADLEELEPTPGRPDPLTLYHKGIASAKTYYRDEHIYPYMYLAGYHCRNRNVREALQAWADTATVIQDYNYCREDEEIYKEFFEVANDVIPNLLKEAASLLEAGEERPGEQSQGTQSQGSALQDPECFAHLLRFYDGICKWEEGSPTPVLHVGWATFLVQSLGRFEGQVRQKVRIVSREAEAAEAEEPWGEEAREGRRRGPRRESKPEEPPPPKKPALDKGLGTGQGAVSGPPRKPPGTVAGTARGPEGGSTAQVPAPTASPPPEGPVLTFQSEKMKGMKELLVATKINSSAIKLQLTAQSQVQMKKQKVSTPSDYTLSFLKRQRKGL

outcome, active:
CCOc1cc(CNCCc2ccc(S(N)(=O)=O)cc2)ccc1OCc1ccccc1 active; positive
CCCC(c1nnnn1Cc1cccs1)N1CCN(C2CCCC2)CC1 (stereo not given) active; positive
CCC(c1nnnn1Cc1ccc(F)cc1)N1CCN(C2CCCCC2)CC1 (stereo not given) active; positive
O=C(C[N+]12CC[N+](CC(=O)c3ccc(F)cc3)(CC1)CC2)c1ccc(F)cc1 active; positive
CCCC(c1nnnn1Cc1ccco1)N1CCN(C2CCCC2)CC1 (stereo not given) active; positive
O=C(CCC1CCCCC1)NCCN1C2=NC[C@H](Cc3ccc(O)cc3)N2C[C@H]1Cc1ccc(O)cc1 active; positive
CN(C)C(CNc1ncnc2sc3c(c12)CCCCC3)c1ccco1 (stereo not given) active; positive

outcome, inactive:
NC(=NCCCCCCN=C(N)/N=C(\N)Nc1ccc(Cl)cc1)/N=C(\N)Nc1ccc(Cl)cc1 inactive; negative
CN(CCOc1ccc(Cl)cc1)CC(O)c1ccccc1 (stereo not given) inactive; negative
CCc1oc2ccccc2c1C(=O)c1cc(Br)c(O)c(Br)c1 inactive; negative
CCNc1ccccc1CP(=O)(c1ccccc1)c1ccccc1O (stereo not given) inactive; negative
Cc1nc(N2CCN(C)CC2)c2c3c(sc2n1)CCCC3 inactive; negative
O=C(CS)Nc1ccc2ccccc2c1 inactive; negative
CCC(=O)Nc1ccc(-c2cc(-c3ccccc3)nc(-c3ccc(NC(=O)CC)cc3)n2)cc1 inactive; negative
Cc1cc2[nH]c3c(c[n+](C)c4ccccc34)c2cc1C inactive; negative
CCC[n+]1c2ccccc2cc2ccccc21 inactive; negative
CCc1cc2c(N3CCN(C(=O)c4ccco4)CC3)ncnc2s1 inactive; negative
COC(=O)[C@H](C)NC(=O)c1cc2c(cn1)[nH]c1ccccc12 inactive; negative
COC(=O)Cc1c(C)nc2nc(-c3ccc(OC)cc3)[nH]n2c1=O inactive; negative
O=C(COC(=O)c1ccc(NS(=O)(=O)c2cccs2)cc1)Nc1nc2c(F)c(F)c(F)cc2s1 inactive; negative
CC(C)Sc1nc(N2CCOCC2)c2c3c(sc2n1)COC(C)(C)C3 inactive; negative
COc1ccccc1NS(=O)(=O)c1cc(N2Cc3ccccc3C2=N)ccc1N1CCOCC1 inactive; negative
CS(=O)(=O)c1ccc2nc(NC(=O)Nc3cccc(Cl)c3)sc2c1 inactive; negative
O=C(Nc1cc(Br)ccc1O)c1cc(-c2ccco2)on1 inactive; negative
O=C1C(SCCO)=C(SCCO)C(=O)c2ccccc21 inactive; negative
C[C@H](NC(=O)c1cc2c(cn1)[nH]c1ccccc12)C(=O)O inactive; negative
N=C1c2ccccc2CN1c1ccc(N2CCOCC2)c(S(=O)(=O)Nc2ccc(Cl)cc2)c1 inactive; negative
CC(=O)NC1C(=O)N(CCN2CCOCC2)c2ccc(C)cc21 (stereo not given) inactive; negative
Oc1ccc(Nc2ncnc3c2oc2ccccc23)cc1 inactive; negative
CCN(CC)Cc1cc2[nH]c3c4ccc(Cl)cc4ncc3c2cc1OC inactive; negative
COc1ccccc1NS(=O)(=O)c1cc(NC(=O)Nc2cccc(C)c2)ccc1N1CCCCC1 inactive; negative
CC(c1ccccc1)c1nnc(NC(=O)Nc2ccccc2F)s1 (stereo not given) inactive; negative
O=C(O)c1ccccc1NS(=O)(=O)c1cccc(-n2sc3ccccc3c2=O)c1 inactive; negative
CC1CCCCN1S(=O)(=O)c1ccc(C(=O)Nc2ccccc2-c2nc3ccccc3[nH]2)cc1 (stereo not given) inactive; negative
Cc1ccc(-c2cc(C(=O)Nc3cc(C)ccc3O)no2)cc1 inactive; negative
O=C(Nc1cc(Br)ccc1O)c1cc(-c2ccc3c(c2)OCO3)on1 inactive; negative
CCc1cc2c(N3CCN(c4nnc(CC)s4)CC3)ncnc2s1 inactive; negative
CN(C)c1ccc(C2CC(=O)C=C(Nc3ccccc3N)C2)cc1 (stereo not given) inactive; negative
CCCC[n+]1c2ccccc2cc2ccccc21 inactive; negative
CCc1ccc2c(c1)C(NC(C)=O)C(=O)N2CCN1CCOCC1 (stereo not given) inactive; negative
